Assay results as given in PubChem BioAssay AID1347073 (National Center for Advancing Translational Sciences (NCATS), 2019).
The whole screen tested about 45,000 compounds, of which about 200 (0.44%) were called active. Another 7% or so got no clear call; they are omitted. The sample holds actives, similar compounds and a random draw of the others, so the mix is not that of the screen. A number with no mark means an inactive call. Calls follow the shape of the dose curve; as a rule, active = well fitted activation curve with a large enough effect; inconclusive = small, poorly fitted or top-dose-only effect; inactive = no such curve, though single readings can be large or run the other way.

assay: qHTS of TDP-43 Inhibitors: NCGC Sytravon Library Screen; conditions: yeast TDP-43 toxicity rescue, BacTiter-Glo growth, 24 h; series mostly up to 46.1 µM; growth rescue (activation): at the top concentration; also: nearly all actives have a fitted effect of over 55% in size; as to growth rescue (activation): 0% is about no effect
Text: The goal of this project is to identify new chemical probes capable of reversing the toxicity associated with TDP-43 which is associated with frontotemporal lobar degeneration and amyotrophic lateral sclerosis. These compounds will provide a complementary approach to deciphering the tangled mechanisms of toxicity and protection that we have uncovered through genome-wide genetic screens and are beginning to uncover in a large-scale proteomics analysis with mass spectroscopy. To this end, a miniaturized assay was developed to be screened against the Molecular Libraries Small Molecule Repository (MLSMR) to discover TDP-43 inhibitors. Please note that in the set-up this yeast-based assay compounds that inhibit as TDP-43, have a read-out as activators. NIH Chemical Genomics Center [NCGC] NIH Molecular Libraries Probe Centers Network [MLPCN] Assay Submitter (PI): Susan Lindquist, Whitehead Institute/MIT MLPCN Grant: R21 NS060957
Dispense 2.5 microL yeast galactose medium per 1536-well plate, pin compound, dispense 2.5 microL TDP-43 expressing yeast in galactose medium at OD600=0.02 (pregrown in raffinose medium to mid-log phase) per well, incubate for 24 hr at 30 deg C, and cell growth will be measured using 5 microL of Bactiter/Glo reagent to entire plate and read using Luminescence Protocol in ViewLux.
Potency is read from the fitted curve at half-maximal effect.

For CC(=O)Nc1ccc(NC(=S)NC(=O)c2ccc([N+](=O)[O-])c(C)c2)cc1, which “growth rescue (activation)” value is on record?
Its value is 12.6%.

With O=C(COc1ccc(Br)cc1F)NCC1(N2CCCCC2)CCCCC1 as the compound, how does the “growth rescue (activation)” value read?
Its value is -1.19%.

For CCOC(=O)/C(=N\Nc1ccccc1Cl)N(C)C1CCS(=O)(=O)C1 (configuration not stated), which “growth rescue (activation)” value is on record?
Its value is 17.3%.

With O=C(Nc1ccc(Cl)cc1)c1csc([C@H]2C[C@H](O)[C@@H](CO)O2)n1 as the compound, how does the “growth rescue (activation)” value read?
Its value is -7.86%.

Which “growth rescue (activation)” value does the source give for CCCSc1ncc(Cl)c(C(=O)Nc2c(C(=O)Nc3ccccc3)oc3ccccc23)n1 here?
The value was 5.87%.

Which “growth rescue (activation)” value does the source give for Cc1cc(=O)[nH]c(SCC(=O)Nc2ccc(Br)cc2)n1 here?
The value was 0.754%.

For CCc1ccc(N2CC(C(=O)Nc3ccc(S(=O)(=O)Nc4nccs4)cc3)CC2=O)cc1 (configuration not stated), which “growth rescue (activation)” value is on record?
Its value is 3.52%.

With Cc1cc(C)cc(N(CC(=O)NC2CCCC2)C(=O)CCC(=O)Nc2nccs2)c1 as the compound, how does the “growth rescue (activation)” value read?
Its value is 4.02%.

With CN(C)S(=O)(=O)Oc1ccccc1C(=O)Nc1ccccc1Cl as the compound, how does the “growth rescue (activation)” value read?
Its value is 5.76%.

Which “growth rescue (activation)” value does the source give for CCNC(=O)C1(C)CCCN(Cc2noc(-c3ccccc3OC)n2)C1 (configuration not stated) here?
The value was 8.22%.

With O=C1c2ccccc2S(=O)(=O)N1CC(O)Cn1c2ccccc2c2ccccc21 (configuration not stated) as the compound, how does the Potency read?
The Potency was 12.6 µM (active).

With Cc1ccc(C)c(S(=O)(=O)N2CCN(c3ncnc4sccc34)CC2)c1 as the compound, how does the Potency read?
Its Potency is 11.2 µM (active).

With O=C(O)c1ccc(/C=N/NC(=O)c2ccc(Br)cc2)cc1 as the compound, how does the “growth rescue (activation)” value read?
Its value is 8.15%.

Which “growth rescue (activation)” value does the source give for O=C(O)c1cccc(S(=O)(=O)Nc2ccc(O)cc2Sc2nc3ccccc3s2)c1 here?
The value was 8.39%.

Which Potency does the source give for COc1ccc(-c2ccc(C(=O)NC(C)C)c3occc23)c(C)c1 here?
Its Potency is 15.8 µM (active).

For Cc1nc(C(F)(F)F)ccc1C(=O)N1CCC1(C)C(=O)NS(=O)(=O)c1ccccc1 (configuration not stated), which “growth rescue (activation)” value is on record?
Its value is 14%.

Which “growth rescue (activation)” value does the source give for COc1cc(C(=O)OCc2cc(=O)n3ccsc3n2)ccc1OC(C)C here?
Its value is 16.8%.

Which “growth rescue (activation)” value does the source give for CCCCNC(=O)N(O)C1N(/N=C/c2ccccc2O)C(=S)SC1(C)C (configuration not stated) here?
Its value is 13.7%.

Which “growth rescue (activation)” value does the source give for Cc1ccc(C)c(S(=O)(=O)N2CCN(CC(=O)Nc3ccc([N+](=O)[O-])cc3)CC2)c1 here?
The value was 21.5%.

Which “growth rescue (activation)” value does the source give for COc1ccccc1N(CC(=O)Nc1ccc(C)cc1Cl)S(=O)(=O)c1cccs1 here?
The value was 3.97%.

With O=C(NCCc1ccccc1)c1ccc2c(c1)N(Cc1ccccc1)C(=O)c1ccccc1S2(=O)=O as the compound, how does the “growth rescue (activation)” value read?
The value was 14%.

Which “growth rescue (activation)” value does the source give for COc1ccc(-c2nn(C)c(=O)c3ccccc23)cc1CNC(=O)C1CCCCC1 here?
The value was 10.4%.

With O=C(CN1C(=O)NC2(CCCC2)C1=O)NCC1CCCO1 (configuration not stated) as the compound, how does the “growth rescue (activation)” value read?
Its value is -2.83%.

For CCN(CC(=O)NCc1ccco1)S(=O)(=O)c1ccc(F)cc1, which “growth rescue (activation)” value is on record?
Its value is -6%.

Which “growth rescue (activation)” value does the source give for COc1ccc(CNC(=O)C(c2ccc(O)cc2)N(Cc2ccco2)C(=O)c2snc(C(N)=O)c2N)cc1 (configuration not stated) here?
Its value is -7.37%.

Which “growth rescue (activation)” value does the source give for COc1ccc(-c2nc(N)sc2C2(O)C(=O)Nc3c(Br)cc(F)cc32)cc1OC (configuration not stated) here?
Its value is 19.9%.

For Cc1ccc(NC(=O)c2ccc(Cl)nc2)cc1S(=O)(=O)N1CCOCC1, which “growth rescue (activation)” value is on record?
Its value is 1.92%.

For O=C(C(Cl)Cl)N1CCN(c2ccccn2)CC1, which “growth rescue (activation)” value is on record?
The value was 7.4%.

For COc1ccc(NC(=O)NC(C)c2c(-n3cccc3)sc(C)c2C)cc1OC (configuration not stated), which “growth rescue (activation)” value is on record?
Its value is 1.24%.

With OC[C@@H]1CN(Cc2ccc3c(c2)OCO3)C[C@H](n2cnc3c(NCc4ccco4)ncnc32)O1 as the compound, how does the “growth rescue (activation)” value read?
The value was 8.28%.

With N/C(=N/O)c1cccn1Cc1ccccc1[N+](=O)[O-] as the compound, how does the “growth rescue (activation)” value read?
Its value is 4.53%.

Which “growth rescue (activation)” value does the source give for CC(C)N(C)C(=O)CCc1nnc(CCc2c[nH]c3ccccc23)o1 here?
The value was -2.17%.

Which “growth rescue (activation)” value does the source give for OC(c1ccc(F)cc1)c1ncc(-c2cccc(C(F)(F)F)c2)[nH]1 (configuration not stated) here?
The value was 14.7%.

For CCOC(=O)C1CCN(C(=O)COc2cccc3ccccc23)CC1, which “growth rescue (activation)” value is on record?
Its value is 14.4%.

Which “growth rescue (activation)” value does the source give for C/C(=C/C(=O)N1CCN(C)CC1)C(=O)O here?
Its value is -4.69%.

Which “growth rescue (activation)” value does the source give for Cc1ccc(N2C(=O)CN=C2Nc2nc(C)cc(C)n2)cc1 here?
Its value is -13.7%.

With NS(=O)(=O)c1ccc(N2C(=O)C3C4CC(C(Br)C4Br)C3C2=O)cc1 (configuration not stated) as the compound, how does the “growth rescue (activation)” value read?
The value was 5.23%.

For CC(NC(=O)COC(=O)c1cc(=O)[nH]c2ccccc12)c1ccccc1 (configuration not stated), which “growth rescue (activation)” value is on record?
The value was -3.18%.

For CCOc1ccccc1/C=N/Nc1nc2ccccc2o1, which “growth rescue (activation)” value is on record?
The value was 15.2%.

Which “growth rescue (activation)” value does the source give for COc1ccc(CN(C)Cc2nc3cc(OC)c(OC)cc3c(=O)[nH]2)c(OC)c1 here?
The value was 5.3%.

With Cc1noc(/C=C/c2ccco2)c1S(=O)(=O)N1CCC(C(=O)Nc2ccc(Cl)cn2)CC1 as the compound, how does the “growth rescue (activation)” value read?
The value was 3.65%.

With CC1CN(C(=S)SCC(=O)c2ccccc2)CC(C)O1 (configuration not stated) as the compound, how does the “growth rescue (activation)” value read?
The value was 20.5%.

Which “growth rescue (activation)” value does the source give for CC1(C(=O)NS(=O)(=O)Cc2cccc(Cl)c2)CCN1C(=O)Cc1ccc(Cl)cc1Cl (configuration not stated) here?
The value was 6.35%.

With C=CCN1C(=O)C(O)(CC(=O)c2ccccn2)c2ccccc21 (configuration not stated) as the compound, how does the “growth rescue (activation)” value read?
Its value is 2.18%.

For CCOc1ccc(C(C)=O)cc1CSc1nnc(-c2ccncc2)n1CCOC, which “growth rescue (activation)” value is on record?
The value was -4.62%.

For CCCn1c(=N)n(CC(O)COc2ccccc2OC)c2ccccc21 (configuration not stated), which “growth rescue (activation)” value is on record?
The value was 4.92%.

For COc1ccc(N(C)S(=O)(=O)c2cccc3nsnc23)cc1, which “growth rescue (activation)” value is on record?
Its value is 21.5%.

For CC1CCN(c2ccc(C(=O)Nc3nnc(C4CC4)s3)cc2[N+](=O)[O-])CC1, which “growth rescue (activation)” value is on record?
The value was 1.71%.

With Cc1cccc(NC(=S)N2CCC(O)CC2)c1C as the compound, how does the “growth rescue (activation)” value read?
The value was 11.9%.

For Cc1cccc(C(=O)N2CCN(S(=O)(=O)N3CCCCC3)CC2)c1, which “growth rescue (activation)” value is on record?
The value was 28.1%.

Which “growth rescue (activation)” value does the source give for O=C(c1cccs1)N(Cc1cc2ccccc2[nH]c1=O)CC1CCCO1 (configuration not stated) here?
The value was -0.588%.

Which Potency does the source give for O=C(O)c1ccccc1CSc1nc2ccccc2s1 here?
Its Potency is 11.2 µM (active).
